Sampled rows, rich in hits. Any-hit rate of the full collection: about 10%.
FLuc inh: blocks purified firefly luciferase enzyme activity | P08659 | purified P. pyralis luciferase, luminescence, biochemical | Potency, µM (doses to about 115 µM), usual class: inhibitors | 2.5% of 76,000 active; further: nearly all actives have a fitted effect of over 65% in size
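Luminescence read by CCD imager after adding enzyme (10nM final) to wells holding compound, titrated in qHTS. Substrates 10uM each D-luciferin and ATP; buffer 50mM Tris acetate pH 7.5, 10mM Mg acetate, Tween-20, BSA.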
HEK cytotox: HEK 293 cell cytotoxicity; Potency, µM (doses to about 115 µM), actives largely listed as inhibitors; 6.6% of 94,000 active; HEK 293 viability, ATP luminescence (CellTiter-Glo), 48-72 h; further: nearly all actives have a fitted effect of over 60% in size
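Cytotoxicity was scored by loss of ATP-coupled luminescence (CellTiter-Glo) in HEK 293 cells. Compound treatment ran 48 or 72 hr at 37 degree Celsius, 5% CO2, 95% humidity.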
hNpr1 antagonist: antagonists of human natriuretic peptide receptor Npr1 | P16066 | HEK293 hNpr1 GloSensor cGMP, ANP-stimulated luminescence | Potency, µM (top dose mostly 46.3 µM), actives largely listed as inhibitors | 1.6% of 76,000 active | AID 1347048; calls by dose curve; further: nearly all actives have a fitted effect of over 60% in size
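HEK293 cells stably expressing human Npr1 and cGMP GloSensor pGS-40F, loaded 2 h with 2% GloSensor reagent, given compound 30 min at room temperature. Luminescence read before and 20 min after 0.1 nM hNppA.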
GPT2 inh: blocks human glutamate pyruvate transaminase 2. Q8TD30. Recombinant GPT2, coupled pyruvate oxidase/HRP Amplex Red fluorescence. Potency, µM (top dose mostly 57.7 µM), most hits filed as inhibitors. 0.25% of 100,000 active; further: nearly all actives have a fitted effect of over 60% in size
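Fluorescence of coupled pyruvate oxidase/HRP/Amplex Red system (50uM Amplex, 30 min, dark) reports pyruvate formed by GPT2. Enzyme reaction: 10ng/uL GPT2, 2mM L-alanine, 250uM a-KG, 30 min room temperature, pH 7.5; 50uM AOA control.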
3T3 cytotox: NIH 3T3 cell cytotoxicity. 4.3% of 94,000 active. NIH 3T3 viability, CellTiter-Glo ATP luminescence, 48-72 h. Potency, µM (titrated, usually from 96.7 µM), hits mostly inhibitors; further: nearly all actives have a fitted effect of over 55% in size
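Cells were seeded at 400 per well, treated with pin-transferred compound, and kept 48 or 72 hr at 37 °C before CellTiter-Glo addition and luminescence imaging of cellular ATP.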
Npr1 antag conf: hNpr1 antagonism, confirmation assay | shares compounds with hNpr1 antagonist | HEK293 hNpr1 cGMP GloSensor luminescence, ANP-stimulated | Potency, µM (series often up to 57.6 µM), actives largely listed as inhibitors | 76% of 1,400 active | AID 1347044; calls by dose curve; further: nearly all actives have a fitted effect of over 70% in size
NPR2 antag: antagonizes human Npr2, subtype selectivity check; shares compounds with hNpr1 antagonist; HEK293 hNpr2 GloSensor cGMP luminescence, CNP-stimulated; Potency, µM (doses to about 57.6 µM), actives largely listed as inhibitors; 67% of 1,400 active; calls by dose curve; further: nearly all actives have a fitted effect of over 70% in size
FLuc counter: counter-screen for Npr1 antagonists: firefly luciferase inhibitors | purified FLuc enzyme, luminescence, Km substrate | AID 1347047 | shares compounds with hNpr1 antagonist | 0.7% of 1,400 active | Potency, µM (doses to about 57.6 µM), hits mostly inhibitors
GloSensor cGMP: reduces cGMP signal in GloSensor control cells; shares compounds with hNpr1 antagonist; HEK293 GloSensor cGMP, SNP-stimulated, luminescence; Potency, µM (doses to about 57.6 µM), hits mostly inhibitors; 69% of 1,400 active; calls by dose curve; further: nearly all actives have a fitted effect of over 70% in size
Numbers stand for hits; - = inactive; ? = inconclusive; . = no result given; [ ] = dose if it differs, or a comment. Unless noted, the call rests on the fitted dose curve; in most records, active means well fitted curve in the direction sought with a large enough effect; inconclusive means small, poorly fitted or top-dose-only effect, or another doubt; inactive means no such curve, though single readings can be large; an effect the other way counts as inactive or inconclusive.

SMILES | FLuc inh | HEK cytotox | hNpr1 antagonist | GPT2 inh | 3T3 cytotox | Npr1 antag conf | NPR2 antag | FLuc counter | GloSensor cGMP
Cc1ccc(S(=O)(=O)Nc2ccc3c(c2)CN(CCc2ccc(F)cc2)C(=O)C(C)O3)cc1F (stereo not given) | - | ? | - | - | ? | . | . | . | .
CN(Cc1cccnc1)c1ccc2ncc(Nc3cccc(N[S+](C)(=O)[O-])c3)n2n1 | - | - | - | - | ? | . | . | . | .
CCCN1CCc2[nH]cnc2C12CCN(C(=O)Cc1ccc3c(c1)OCO3)CC2 | - | - | - | - | - | . | . | . | .
O=C(CC1CCCCC1)N1CCC2(CC1)NC(=O)N(c1cccc(F)c1)N2 | - | ? | - | ? | ? | . | . | . | .
Cc1ccccc1-c1cnc2[nH]cc(CC(=O)N3CCCC3)c2c1 | - | 89µM | 3.5µM | - | ? | 7.9µM | 11µM | - | 7µM
O=C(Nc1ccc(Cl)cc1)N1CCC(c2nn(-c3ccccc3)c(=O)[nH]2)CC1 | - | - | - | - | - | . | . | . | .
Cc1ccccc1-c1cnc2[nH]cc(CC(=O)NCc3cccnc3)c2c1 | - | 79µM | 32µM | - | ? | 31µM | 28µM | - | 25µM
COc1ccc(OC)c(CN2CCCn3nc(C)c(-c4ccccc4C(C)C)c32)c1 | - | 63.1µM | - | - | 35.5µM | 39.6µM | 39.6µM | - | ?
CN(C)S(=O)(=O)N1CCC(N2C(=O)C(OCC3CC3)C23CCCCC3)CC1 (stereo not given) | - | - | - | - | - | . | . | . | .
Cc1ccc(NC(=O)C2CCN(c3cc(C(F)(F)F)ncn3)CC2)cc1Cl | - | ? | 10µM | - | 18µM | 12µM | 19µM | - | 12µM
O=C(N[C@H]1CO[C@H]2[C@@H]1OC[C@@H]2n1nnnc1Oc1ccc(-n2ccnc2)cc1)c1ccc(C(F)(F)F)cc1 | - | 35.5µM | 11.2µM | - | - | 17.2µM | 13.7µM | - | 15.3µM
COc1ccccc1-c1[nH]nc2ncc(C(=O)NCC3CC3)nc12 | - | ? | ? | - | ? | ? | 25µM | - | -
Cc1cc(C)cc(-c2ccc(CN3CCCC3C(=O)Nc3cccc(F)c3)cc2)c1 (stereo not given) | . | ? | . | - | ? | . | . | . | .
Cc1nn(-c2ccc(F)cc2)c(Oc2ccccc2)c1CCC(=O)N1CCOCC1 | - | ? | - | - | ? | . | . | . | .
O=C(Nc1cccc2ccccc12)O[C@@H]1CO[C@H]2[C@@H]1OC[C@@H]2NC(=O)c1cccs1 | - | ? | 22.4µM | ? | - | 35.3µM | ? | - | 31.4µM
CCO[C@@H]1COCC[C@H]1NC(=O)CN1C(=O)COc2ccc(C)cc21 | - | - | - | - | - | . | . | . | .
CC1=C(C(=O)Nc2ccccc2)C(c2cccc(C)c2)N2C(CC(=O)NC3CC3)=CSC2=N1 (stereo not given) | - | ? | ? | - | ? | ? | ? | - | ?
Cc1nc(N2CCC(C(=O)NCC3CCCO3)CC2)cc(C(F)(F)F)n1 (stereo not given) | - | - | - | - | - | . | . | . | .
COc1ccccc1C(CC(=O)NCC(C)C)c1cn(C)c2ccccc12 (stereo not given) | - | ? | ? | - | - | ? | ? | - | -
CCN1CCCC(c2nc3ccc(F)cc3c(=O)[nH]2)C1 (stereo not given) | - | - | - | - | - | . | . | . | .
COc1ccc(C(=O)N2CCC3(CC2)CC(=O)Nc2ccccc2O3)cc1 | - | - | 13µM | ? | - | 22µM | 22µM | - | 22µM
COc1cccc(NC(=O)COc2cccc(-c3nnc4n3CCCC4)c2)c1 | - | - | - | - | - | . | . | . | .

Assay outcomes from PubChem BioAssay.
